Source: PubChem BioAssay (National Center for Advancing Translational Sciences (NCATS))
The sample as a whole holds a higher share of hits than the screen did.
nsP2pro primary – inhibitors of chikungunya virus nsP2 protease; Q8JUX6; FRET peptide cleavage, nsP2pro, fluorescence 1 h; Potency, µM (top dose mostly 24.9 µM), for inactives: top-dose activity change, negative = inhibition, actives largely listed as inhibitors; hit rate 1.1% among 31,000; AID 1964107; also: nearly all actives have a fitted effect of over 60% in size
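FRET cleavage of 2.5 uM peptide 2 by 150 nM CHIKV protease domain at pH 8.0 (Tris, Tween 20). Compounds at 7 concentrations (up to 25 uM) preincubated 15 min. Fluorescence read after 1 h at room temperature.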
CHIKV nsP2 cell – inhibits CHIKV nsP2 protease in cells | hit rate 10% among 450 | Potency, µM (top dose mostly 51.1 µM), inactives show at the top dose activity change, negative = inhibition, actives largely listed as inhibitors | cell-based CHIKV nsP2 protease reporter assay | shares compounds with nsP2pro primary; also: nearly all actives have a fitted effect of over 70% in size
CHIKV NSP2 FL – selectivity test for CHIKV nsP2 protease inhibitors: full-length NSP2. shares compounds with nsP2pro primary. Full-length CHIKV NSP2 protease enzymatic counterscreen. Potency, µM (top dose mostly 50.7 µM), inactives show at the top dose activity change, negative = inhibition, usual class: inhibitors. hit rate 39% among 410. AID 1964101; also: nearly all actives have a fitted effect of over 65% in size
Furin counter – human furin inhibition, counterscreen for nsP2pro inhibitors. shares compounds with nsP2pro primary. Recombinant human furin enzymatic counterscreen, fluorogenic substrate. Potency, µM (titrated, usually from 50.6 µM), for the others: top-dose activity change, negative = inhibition, usual class: inhibitors. hit rate 6% among 410
NS23 peptide cs – selectivity test for CHIKV nsP2 protease inhibitors: endogenous NS2/3 peptide. shares compounds with nsP2pro primary. Purified CHIKV nsP2 protease, endogenous NS2/3 peptide cleavage. Potency, µM (top dose mostly 51 µM), for the others: top-dose activity change, negative = inhibition, actives largely listed as inhibitors. hit rate 34% among 410; also: nearly all actives have a fitted effect of over 55% in size
Papain cs – inhibits papain in a CHIKV nsP2 protease selectivity counterscreen; purified papain protease activity, enzymatic inhibition; shares compounds with nsP2pro primary; Potency, µM (titrated, usually from 51 µM), for the others: top-dose activity change, negative = inhibition, usual class: inhibitors; hit rate 5% among 410; AID 1964104
nsP2pro conf qHTS – CHIKV nsP2 protease inhibition, confirmatory qHTS; CHIKV nsP2 protease enzymatic activity, qHTS; hit rate 43% among 410; Potency, µM (top dose mostly 25.5 µM), without a hit: top-dose activity change, negative = inhibition, most hits filed as inhibitors; shares compounds with nsP2pro primary; also: nearly all actives have a fitted effect of over 75% in size
HCV NS3 counter – selectivity counter-screen for CHIKV nsP2 protease inhibitors: HCV NS3/4A. shares compounds with nsP2pro primary. HCV NS3/4A protease biochemical counterscreen. Potency, µM (series often up to 50.9 µM), actives largely listed as inhibitors. hit rate 20% among 410; also: nearly all actives have a fitted effect of over 55% in size
An asterisk follows results filed as active; i = inactive; ? = inconclusive; . = no result shown; ! = repeats disagree; [ ] = dose if it differs, or a comment. Calls follow the shape of the full dose curve. % is scaled to controls: 0 for no effect and ±100 for the full control effect; potency is read from the fitted curve at half-maximal effect.

SMILES	nsP2pro primary	others
CNC(=O)Oc1ccc2c(c1)[C@]1(C)CCN(C)[C@@H]1N2C	4.42µM*!	CHIKV nsP2 cell=-3.8%;CHIKV NSP2 FL=-18.8%;Furin counter=-1.9%;NS23 peptide cs=-16.2%;Papain cs=-7.8%;nsP2pro conf qHTS=?;HCV NS3 counter=i
COc1cc2c(cc1OC)-c1cc3ccc(OC)c(OC)c3c[n+]1CC2	.	CHIKV nsP2 cell=2.8%;CHIKV NSP2 FL=?;Furin counter=-23.1%;NS23 peptide cs=?;Papain cs=?;nsP2pro conf qHTS=?;HCV NS3 counter=i
CC1=CC(=O)c2ccccc2C1=O	?	CHIKV nsP2 cell=-11.5%;CHIKV NSP2 FL=-14.4%;Furin counter=2.6%;NS23 peptide cs=?;Papain cs=-19.6%;nsP2pro conf qHTS=4.2%;HCV NS3 counter=i
CC1=CC(=O)C(C(C)C)=CC1=O	-10.6%
Cc1ccc([N+](=O)[O-])cc1S(=O)(=O)N(C)/N=C/c1cnc2ccc(Br)cn12	80.6%
CC(=O)OC1CC(C)C2(CCC3(CC(=O)OC3O)O2)C2(C)CCCC(C)(C)C12 (centres undefined)	2.9%[10 µM]
C=C1CCC2C(C)(C(=O)O)CCCC2(C)C1CCC(C)CC(=O)O (centres undefined)	65.5%
Cc1cc(C)cc(C(=O)Nc2cc(C(F)(F)F)ccc2N2CCN(c3ccccc3)CC2)c1	-17.0%
O=C(NC1CCCCC1)C1(CCO)CC12CCN(c1ncccn1)CC2 (centres undefined)	5.0%
CC(C)(C)c1cnc([C@@H]2COCCN2C2CCCCC2)[nH]1	i
COc1ccccc1NC(=O)CCCOc1cc(=O)n(C)c2ccccc12	-12.8%
Cc1ccc(-n2nc(C)c([C@@H]3C=C[C@@H](NC(=O)NC(C)C)C3)c2C)cc1Cl	-5.0%[39.2 µM]
CCOC(=O)c1cccc(NCC2=CC(C)(C)Oc3ccc(OC)cc32)c1	-10.7%
Cc1c(C(=O)O)[nH]c2c1C(=O)CCC2	-0.1%
CC(Sc1nc2c(cnn2-c2cccc(Cl)c2)c(=O)[nH]1)C(N)=O (centres undefined)	45.3%
COc1ccc(CN2CCc3ncc(C(=O)NCc4ccc5c(c4)OCO5)n3CC2)cn1	i
CC(C)(C)OC(=O)N1CCC(c2ccc(NCc3ccc(-c4ccc(C#N)cc4)o3)cc2)CC1	-6.5%
Cc1ccc(C)c(N2CCN(c3ccc(NC(=O)c4cccs4)cc3C(=O)O)CC2)c1	5.62µM*	CHIKV nsP2 cell=3.6%;CHIKV NSP2 FL=?;Furin counter=-22.6%;NS23 peptide cs=16.3µM*;Papain cs=6.7%;nsP2pro conf qHTS=7.98µM*;HCV NS3 counter=4.11µM*
CC(=O)Nc1sc2c(c1-c1cccnc1)CCNC2	1.3%
O=C1Nc2ccccc2CN(CC2CCCCC2)C12CCNC2 (centres undefined)	7.1%
Cc1nnc(-c2ccccc2)n1CCCn1ccnc1	-6.8%
CCCCN(CCCC)C(=S)[S-].CCCCN(CCCC)C(=S)[S-].[Zn+2]	0.556µM*	CHIKV nsP2 cell=?;CHIKV NSP2 FL=0.231µM*;Furin counter=7.3µM*;NS23 peptide cs=1.63µM*;Papain cs=4.11µM*;nsP2pro conf qHTS=0.356µM*;HCV NS3 counter=i
COC(=O)C1=C(C)NC(C)=C(C(=O)OCC(C)C)C1c1ccccc1[N+](=O)[O-] (centres undefined)	9.88µM*	CHIKV nsP2 cell=?;CHIKV NSP2 FL=?;Furin counter=-11.0%;NS23 peptide cs=14.6µM*;Papain cs=16.7%;nsP2pro conf qHTS=10µM*;HCV NS3 counter=i
O=C(C1CCN(c2nc3ccccc3[nH]2)CC1)N1CCN(c2cccc(Cl)c2)CC1	3.6%
C[C@@]12C[C@@H](c3ccoc3)OC(=O)C1CC[C@]1(C)[C@H]2[C@H]2C=C[C@]1(O)C(=O)O2 (some centres undefined)	5.44µM*	CHIKV nsP2 cell=-8.8%[33.5 µM];CHIKV NSP2 FL=8.9%[33.5 µM];Furin counter=11.8%[33.5 µM];NS23 peptide cs=3.1%[33.5 µM];Papain cs=-13.2%[33.5 µM];nsP2pro conf qHTS=-8.9%[16.7 µM];HCV NS3 counter=i
O=C(O)c1ccnc2cc(C(OCCN3CCC(F)(F)CC3)c3ccccc3Cl)[nH]c12 (centres undefined)	7.2%
CC1(C)S[C@H]2[C@H](NC(=O)[C@@H](N)c3ccc(O)cc3)C(=O)N2[C@H]1C(=O)O	81.2%
